Experimental data reported in PubChem BioAssay AID588674 (Broad Institute, 2011).
In all, about 360,000 compounds went through this assay and about 1,800 (0.5%) were called active. The entries come from a sample that favours actives as a whole. Unmarked numbers belong to inactive results.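 The calls were made as follows: active = mean inhibition of at least 75% with every replicate also reaching 75%; inconclusive = mean inhibition at least 75% but some replicate below; inactive = mean inhibition below 75%.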

experiment: reduction of Shn3 3'UTR firefly luciferase signal, primary screen, Schnurri-3 inhibitor project, cell-based, Clone20 osteoblasts, set 2 (AID 588674); conditions: Clone20 osteoblast Shn3 3'UTR firefly luciferase, 24 h; at 12.5 µM; stronger effect = higher value;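 also: 0% = median of neutral control wells and 100% = pilot-screen positive control compound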

Question: For `CCCCCCCCCCCCn1ccc(=N)cc1`, which inhibition is on record?
Answer: 90.6% (active)

Question: Which inhibition does the source give for `Clc1ccc2nc3c(c(-c4ccccc4)c2c1)CNCC3` here?
Answer: 14.4%

Question: With `CCC(C)(O)C(=O)OC1C(=O)OC2CC3C(C)=CC(=O)C(O)C3(C)C3C4(O)OCC23C1C(C)C4O` (stereo not given) as the compound, how does the inhibition read?
Answer: 91.5% (active)

Question: Which inhibition does the source give for `Cc1ccc(C2CN(C)CC2C(=O)c2ccc(F)cc2)cc1` (stereo not given) here?
Answer: 6.66%

Question: Which inhibition does the source give for `CN1C2C=C(N(C(=O)c3ccc(Cl)cc3)c3ccccc3)CC1CC2` (stereo not given) here?
Answer: -7.65%

Question: With `C[C@]12CCC3C(CC[C@H]4[C@H](O)[C@H](O)CC[C@]34C)C1CCC2=O` (stereo not given in full) as the compound, how does the inhibition read?
Answer: -16.7%

Question: For `O=C1NC(=O)C(CCc2ccccn2)(Cc2cccc(Cl)c2Cl)C(=O)N1c1ccc(Br)cc1` (stereo not given), which inhibition is on record?
Answer: 13.7%

Question: With `CCN1C(=O)C(=Cc2c(C)n(CC(=O)NCC3CCCO3)c3ccccc23)C(=O)N(CC)C1=S` (stereo not given) as the compound, how does the inhibition read?
Answer: 1.7%

Question: Which inhibition does the source give for `O=C1C2CCN(CC2)C1(CO)CO` here?
Answer: -25.5%

Question: With `CC(=O)OC1C2(CC3N4C(=O)C5(CO)SSC4(CC31O)C(=O)N5C)OC(C)C(C)(C)C2=O` (stereo not given) as the compound, how does the inhibition read?
Answer: 98.1% (active)

Question: With `Cc1ccc(N2C(=O)NC(=O)C(CCc3ccncc3)(Cc3cccc(Cl)c3Cl)C2=O)cc1` (stereo not given) as the compound, how does the inhibition read?
Answer: -0.01%

Question: Which inhibition does the source give for `Nc1ccc(C(=O)N/N=C2/CN3CCC2CC3)cc1` here?
Answer: -22.5%

Question: Which inhibition does the source give for `CCC(=O)c1ccc(OCC(=O)N2CCN(CC(=O)Nc3ccc(C)cc3)CC2)cc1` here?
Answer: 19.6%

Question: For `Cc1ccc(S(=O)(=O)N(C)c2ccc(C(=O)NCC3(N(C)C)CCCCC3)cc2)cc1`, which inhibition is on record?
Answer: -2.63%

Question: For `O=C(c1ccccc1)C(O)(CN1CCCCC1)c1ccccc1` (stereo not given), which inhibition is on record?
Answer: 5.93%
